Holding throughout (experiment): DAPPL (digital affinity profiling via proximity ligation, sequencing); 10 mM Tris-HCl pH 7.5, 50 mM NaCl, 1 mM DTT, 4% glycerol, room temperature, 30 min; GST-TFs on glutathione beads, 16-mer random dsDNA library, 0.1% formaldehyde crosslink after washing; high values mean tight binding
Holding throughout (conditions): protein: recombinant; tags: N-terminal GST; dsDNA, one strand shown

Assay [1] deals with T1, FLI1 (Homo sapiens, UniProt Q01543 1-452).
T1 sequence: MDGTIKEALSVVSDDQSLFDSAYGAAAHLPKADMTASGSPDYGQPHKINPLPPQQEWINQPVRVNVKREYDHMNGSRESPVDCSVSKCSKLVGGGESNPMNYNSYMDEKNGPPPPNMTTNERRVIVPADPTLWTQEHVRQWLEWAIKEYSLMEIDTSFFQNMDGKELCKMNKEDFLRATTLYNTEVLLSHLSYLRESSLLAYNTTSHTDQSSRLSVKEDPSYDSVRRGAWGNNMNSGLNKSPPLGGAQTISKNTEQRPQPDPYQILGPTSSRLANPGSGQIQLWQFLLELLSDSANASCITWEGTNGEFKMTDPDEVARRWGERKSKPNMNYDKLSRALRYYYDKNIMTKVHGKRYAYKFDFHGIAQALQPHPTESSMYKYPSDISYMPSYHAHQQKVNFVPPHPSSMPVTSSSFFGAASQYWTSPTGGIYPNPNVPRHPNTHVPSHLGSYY
The gist of the method:
(§1)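 Each value of binding signal is a hexamer's read frequency for a factor divided by the same hexamer's frequency in the tag-only sample. Barcoded, bead-captured GST fusions of human transcription factors made in yeast were pooled with that sample and incubated with 200 nmole of a random double-stranded 16-mer DNA library in Tris/NaCl/DTT/glycerol buffer at room temperature for 30 min. Washing, 0.1% formaldehyde crosslinking, proximity ligation, PCR and Illumina NextSeq500 sequencing followed.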

The target of assay [2] is T2, ELK1 (Homo sapiens, UniProt P19419 1-428).
T2 sequence: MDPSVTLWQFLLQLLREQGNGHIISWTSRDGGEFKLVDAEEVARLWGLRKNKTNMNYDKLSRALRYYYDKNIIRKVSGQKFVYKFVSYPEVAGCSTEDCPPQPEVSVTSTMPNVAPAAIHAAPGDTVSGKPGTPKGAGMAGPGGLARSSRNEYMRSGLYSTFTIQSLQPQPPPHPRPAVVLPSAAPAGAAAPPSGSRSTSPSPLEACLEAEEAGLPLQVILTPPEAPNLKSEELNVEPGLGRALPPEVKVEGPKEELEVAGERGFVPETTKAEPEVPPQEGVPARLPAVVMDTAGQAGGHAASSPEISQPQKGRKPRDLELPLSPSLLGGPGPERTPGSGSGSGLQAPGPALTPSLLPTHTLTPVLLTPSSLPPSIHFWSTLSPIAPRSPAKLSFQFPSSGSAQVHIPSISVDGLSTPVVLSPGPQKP
The gist of the method:
as §1

In assay [3] the target is T3, GABPA (Homo sapiens, UniProt Q06546 1-454).
T3 sequence: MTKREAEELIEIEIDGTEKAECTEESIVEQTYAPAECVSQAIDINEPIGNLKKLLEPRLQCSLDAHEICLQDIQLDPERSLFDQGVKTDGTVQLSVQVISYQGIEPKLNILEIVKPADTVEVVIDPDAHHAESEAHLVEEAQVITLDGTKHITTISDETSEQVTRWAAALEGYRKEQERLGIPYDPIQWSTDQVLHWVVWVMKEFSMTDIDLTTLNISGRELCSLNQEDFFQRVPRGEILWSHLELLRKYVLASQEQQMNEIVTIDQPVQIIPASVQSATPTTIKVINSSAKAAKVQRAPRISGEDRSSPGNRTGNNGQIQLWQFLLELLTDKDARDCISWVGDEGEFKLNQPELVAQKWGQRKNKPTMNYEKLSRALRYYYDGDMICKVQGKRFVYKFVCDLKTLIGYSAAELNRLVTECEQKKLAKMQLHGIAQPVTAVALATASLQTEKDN
The gist of the method: as §1

Assay [4] deals with T4, ERG (Homo sapiens, UniProt P11308 1-479).
T4 sequence: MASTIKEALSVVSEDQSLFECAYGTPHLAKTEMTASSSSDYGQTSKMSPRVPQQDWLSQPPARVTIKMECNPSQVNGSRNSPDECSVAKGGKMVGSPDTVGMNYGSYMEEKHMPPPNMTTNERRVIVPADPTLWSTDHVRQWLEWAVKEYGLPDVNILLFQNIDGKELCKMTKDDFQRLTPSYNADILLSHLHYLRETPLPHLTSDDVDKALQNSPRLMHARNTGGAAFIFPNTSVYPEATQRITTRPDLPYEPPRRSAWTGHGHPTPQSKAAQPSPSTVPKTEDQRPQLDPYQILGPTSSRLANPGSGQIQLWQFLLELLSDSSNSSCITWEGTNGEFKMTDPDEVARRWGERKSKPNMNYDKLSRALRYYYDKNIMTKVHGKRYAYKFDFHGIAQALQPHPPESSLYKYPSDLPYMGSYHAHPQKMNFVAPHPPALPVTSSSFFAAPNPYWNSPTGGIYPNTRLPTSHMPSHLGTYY
The gist of the method: as §1

Assay [5] has as its target ELF1 (Homo sapiens, UniProt P32519 1-619). The gist of the method: as §1
In assay [6] the target is T5, EHF (Homo sapiens, UniProt Q9NZC4 1-300).
T5 sequence: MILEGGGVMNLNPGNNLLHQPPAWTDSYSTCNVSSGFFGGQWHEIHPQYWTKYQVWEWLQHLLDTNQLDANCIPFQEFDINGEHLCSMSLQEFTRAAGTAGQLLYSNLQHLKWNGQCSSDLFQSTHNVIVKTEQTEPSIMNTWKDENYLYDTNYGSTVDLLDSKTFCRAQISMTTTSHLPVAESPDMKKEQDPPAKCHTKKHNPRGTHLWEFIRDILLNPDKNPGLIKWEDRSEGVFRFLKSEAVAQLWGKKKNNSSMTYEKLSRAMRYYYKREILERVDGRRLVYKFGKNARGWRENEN
The gist of the method:
as §1

Assay [7] deals with SPI1 (Homo sapiens, UniProt P17947 1-270). The gist of the method: as §1
The target in assay [8] is SPIB (Homo sapiens, UniProt Q01892 1-262). The gist of the method:
as §1

Assay [9] concerns the target T6, ELK3 (Homo sapiens, UniProt P41970 1-407).
T6 sequence: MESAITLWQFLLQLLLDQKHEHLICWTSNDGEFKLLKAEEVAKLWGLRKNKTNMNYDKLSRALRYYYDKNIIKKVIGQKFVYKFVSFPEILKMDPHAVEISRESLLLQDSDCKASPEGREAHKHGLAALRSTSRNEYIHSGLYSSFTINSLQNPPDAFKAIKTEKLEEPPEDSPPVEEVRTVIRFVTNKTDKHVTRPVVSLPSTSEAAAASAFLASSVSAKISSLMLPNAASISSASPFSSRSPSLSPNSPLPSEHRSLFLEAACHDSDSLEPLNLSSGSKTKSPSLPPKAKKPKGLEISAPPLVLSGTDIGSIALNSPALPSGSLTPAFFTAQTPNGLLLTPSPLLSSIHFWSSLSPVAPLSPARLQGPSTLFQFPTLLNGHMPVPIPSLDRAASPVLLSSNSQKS
The gist of the method:
as §1

Assay [10] has as its target T7, FEV (Homo sapiens, UniProt Q99581 1-238).
T7 sequence: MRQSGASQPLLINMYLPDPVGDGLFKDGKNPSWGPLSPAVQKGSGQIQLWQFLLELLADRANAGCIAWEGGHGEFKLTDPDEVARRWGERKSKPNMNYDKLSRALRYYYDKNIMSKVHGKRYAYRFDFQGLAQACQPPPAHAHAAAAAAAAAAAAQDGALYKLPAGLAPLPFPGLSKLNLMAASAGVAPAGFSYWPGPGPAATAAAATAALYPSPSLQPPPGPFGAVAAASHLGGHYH
The gist of the method: as §1

For assay [11], the target named is ETV5 (Homo sapiens, UniProt P41161 1-510). The gist of the method: as §1
Chain of ETV5 (P41161 whole entry): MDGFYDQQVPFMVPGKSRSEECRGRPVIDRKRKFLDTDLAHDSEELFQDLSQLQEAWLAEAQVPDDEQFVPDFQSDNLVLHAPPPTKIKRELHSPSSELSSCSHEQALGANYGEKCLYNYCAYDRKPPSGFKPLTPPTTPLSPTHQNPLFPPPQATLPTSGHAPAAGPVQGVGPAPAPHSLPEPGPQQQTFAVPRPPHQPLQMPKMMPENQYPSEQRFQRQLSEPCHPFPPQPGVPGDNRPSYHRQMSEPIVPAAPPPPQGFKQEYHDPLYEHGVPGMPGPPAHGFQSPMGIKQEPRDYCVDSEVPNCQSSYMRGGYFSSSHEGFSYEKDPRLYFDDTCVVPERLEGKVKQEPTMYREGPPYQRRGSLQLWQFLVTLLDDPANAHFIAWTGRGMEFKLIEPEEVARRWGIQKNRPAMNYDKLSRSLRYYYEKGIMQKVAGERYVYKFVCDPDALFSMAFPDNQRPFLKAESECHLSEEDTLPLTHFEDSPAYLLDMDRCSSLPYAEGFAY
Assay [12] has as its target T8, SPIC (Homo sapiens, UniProt Q8N5J4 1-248).
T8 sequence: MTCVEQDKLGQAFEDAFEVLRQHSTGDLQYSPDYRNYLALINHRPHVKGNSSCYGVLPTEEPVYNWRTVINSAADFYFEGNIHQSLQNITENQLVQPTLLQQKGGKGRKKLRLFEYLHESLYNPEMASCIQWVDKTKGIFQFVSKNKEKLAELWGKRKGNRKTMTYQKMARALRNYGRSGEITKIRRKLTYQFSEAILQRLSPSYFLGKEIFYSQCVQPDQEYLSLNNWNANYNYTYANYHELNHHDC
The gist of the method:
as §1

Assay [13] addresses ELF4 (Homo sapiens, UniProt Q99607 1-663). The gist of the method: as §1
In assay [14] the target is T9, ELK4 (Homo sapiens, UniProt P28324-2 1-405).
T9 sequence: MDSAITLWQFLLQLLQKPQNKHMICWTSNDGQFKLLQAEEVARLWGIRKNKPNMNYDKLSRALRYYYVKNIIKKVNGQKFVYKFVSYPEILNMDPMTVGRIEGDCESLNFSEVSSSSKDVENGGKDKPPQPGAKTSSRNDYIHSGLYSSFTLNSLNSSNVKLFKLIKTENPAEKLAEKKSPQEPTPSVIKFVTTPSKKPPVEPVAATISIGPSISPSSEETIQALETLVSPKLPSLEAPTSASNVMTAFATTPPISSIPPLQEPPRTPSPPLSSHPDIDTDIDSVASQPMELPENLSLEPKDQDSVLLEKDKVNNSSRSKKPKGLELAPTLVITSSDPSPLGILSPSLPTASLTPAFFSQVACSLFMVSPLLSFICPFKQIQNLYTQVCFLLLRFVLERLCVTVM
The gist of the method: as §1

For assay [15], the target named is T10, ETV2 (Homo sapiens, UniProt O00321 1-342).
T10 sequence: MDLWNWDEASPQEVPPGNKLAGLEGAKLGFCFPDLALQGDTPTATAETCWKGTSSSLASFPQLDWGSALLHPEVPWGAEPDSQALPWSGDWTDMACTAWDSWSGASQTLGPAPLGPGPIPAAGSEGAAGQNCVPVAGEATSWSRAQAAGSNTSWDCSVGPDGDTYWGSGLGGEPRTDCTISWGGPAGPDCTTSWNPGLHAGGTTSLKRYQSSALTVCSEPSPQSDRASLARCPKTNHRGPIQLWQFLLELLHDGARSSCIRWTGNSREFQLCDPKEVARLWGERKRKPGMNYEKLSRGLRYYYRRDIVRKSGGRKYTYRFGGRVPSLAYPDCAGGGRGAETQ
The gist of the method: as §1

Assay [16] addresses T11, ELF3 (Homo sapiens, UniProt P78545 1-371).
T11 sequence: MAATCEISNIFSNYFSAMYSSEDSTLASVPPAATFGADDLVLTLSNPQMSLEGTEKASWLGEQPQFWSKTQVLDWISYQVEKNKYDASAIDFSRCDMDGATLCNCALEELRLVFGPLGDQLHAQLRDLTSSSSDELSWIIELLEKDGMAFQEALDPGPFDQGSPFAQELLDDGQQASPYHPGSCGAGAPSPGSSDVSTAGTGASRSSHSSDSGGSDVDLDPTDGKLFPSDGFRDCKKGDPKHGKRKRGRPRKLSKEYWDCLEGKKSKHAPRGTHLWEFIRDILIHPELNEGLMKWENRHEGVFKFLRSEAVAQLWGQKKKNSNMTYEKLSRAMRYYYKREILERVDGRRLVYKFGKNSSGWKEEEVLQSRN
The gist of the method: as §1

The target in assay [17] is CRX (Homo sapiens, UniProt O43186 1-299). The gist of the method: as §1
Chain of CRX (O43186 whole entry): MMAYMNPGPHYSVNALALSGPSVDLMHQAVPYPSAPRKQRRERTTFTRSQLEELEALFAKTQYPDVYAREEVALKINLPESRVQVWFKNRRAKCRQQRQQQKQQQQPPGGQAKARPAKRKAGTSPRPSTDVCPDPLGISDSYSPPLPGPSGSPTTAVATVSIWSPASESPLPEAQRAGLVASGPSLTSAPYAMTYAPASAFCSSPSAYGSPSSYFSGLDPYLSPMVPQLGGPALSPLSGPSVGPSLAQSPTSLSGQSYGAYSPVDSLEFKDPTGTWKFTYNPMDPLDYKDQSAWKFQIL
Assay [18] deals with ETV1 (Homo sapiens, UniProt P50549 1-477). The gist of the method: as §1
Chain of ETV1 (P50549 whole entry): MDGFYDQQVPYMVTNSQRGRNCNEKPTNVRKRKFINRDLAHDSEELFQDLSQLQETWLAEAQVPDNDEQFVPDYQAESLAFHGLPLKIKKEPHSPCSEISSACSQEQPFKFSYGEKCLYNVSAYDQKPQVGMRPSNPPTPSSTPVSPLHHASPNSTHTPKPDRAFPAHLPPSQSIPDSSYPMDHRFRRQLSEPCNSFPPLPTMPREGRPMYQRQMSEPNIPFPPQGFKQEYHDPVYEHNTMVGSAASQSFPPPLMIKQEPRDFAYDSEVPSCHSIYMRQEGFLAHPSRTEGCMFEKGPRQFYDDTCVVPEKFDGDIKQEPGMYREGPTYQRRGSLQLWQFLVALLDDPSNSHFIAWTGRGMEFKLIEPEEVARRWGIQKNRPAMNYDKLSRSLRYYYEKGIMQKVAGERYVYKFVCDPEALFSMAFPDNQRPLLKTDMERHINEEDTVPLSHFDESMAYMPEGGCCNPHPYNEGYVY

Chain of ELF4 (Q99607 whole entry): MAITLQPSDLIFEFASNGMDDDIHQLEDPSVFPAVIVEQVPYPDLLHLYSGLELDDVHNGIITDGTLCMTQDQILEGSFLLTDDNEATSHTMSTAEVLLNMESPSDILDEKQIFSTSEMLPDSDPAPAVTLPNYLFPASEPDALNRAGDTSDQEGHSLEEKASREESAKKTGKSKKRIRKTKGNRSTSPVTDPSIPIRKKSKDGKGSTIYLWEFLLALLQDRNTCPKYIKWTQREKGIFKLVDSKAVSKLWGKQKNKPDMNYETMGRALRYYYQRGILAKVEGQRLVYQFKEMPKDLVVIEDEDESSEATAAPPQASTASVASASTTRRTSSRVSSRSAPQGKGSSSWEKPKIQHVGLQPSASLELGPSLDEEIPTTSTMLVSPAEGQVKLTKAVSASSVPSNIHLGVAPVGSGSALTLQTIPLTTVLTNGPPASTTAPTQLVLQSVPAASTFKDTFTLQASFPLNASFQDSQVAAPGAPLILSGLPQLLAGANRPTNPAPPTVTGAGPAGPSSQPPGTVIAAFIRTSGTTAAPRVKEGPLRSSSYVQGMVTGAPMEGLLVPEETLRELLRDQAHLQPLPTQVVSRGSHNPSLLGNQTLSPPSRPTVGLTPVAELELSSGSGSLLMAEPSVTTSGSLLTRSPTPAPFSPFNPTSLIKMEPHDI
Chain of SPIB (Q01892 whole entry): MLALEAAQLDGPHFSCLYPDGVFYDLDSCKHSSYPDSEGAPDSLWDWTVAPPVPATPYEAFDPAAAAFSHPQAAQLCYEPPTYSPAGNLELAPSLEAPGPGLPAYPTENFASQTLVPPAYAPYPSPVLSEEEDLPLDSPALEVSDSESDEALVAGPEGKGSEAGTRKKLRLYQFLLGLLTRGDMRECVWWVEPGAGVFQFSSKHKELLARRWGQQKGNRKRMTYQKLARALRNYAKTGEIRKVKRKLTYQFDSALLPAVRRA
Chain of ELF1 (P32519 whole entry): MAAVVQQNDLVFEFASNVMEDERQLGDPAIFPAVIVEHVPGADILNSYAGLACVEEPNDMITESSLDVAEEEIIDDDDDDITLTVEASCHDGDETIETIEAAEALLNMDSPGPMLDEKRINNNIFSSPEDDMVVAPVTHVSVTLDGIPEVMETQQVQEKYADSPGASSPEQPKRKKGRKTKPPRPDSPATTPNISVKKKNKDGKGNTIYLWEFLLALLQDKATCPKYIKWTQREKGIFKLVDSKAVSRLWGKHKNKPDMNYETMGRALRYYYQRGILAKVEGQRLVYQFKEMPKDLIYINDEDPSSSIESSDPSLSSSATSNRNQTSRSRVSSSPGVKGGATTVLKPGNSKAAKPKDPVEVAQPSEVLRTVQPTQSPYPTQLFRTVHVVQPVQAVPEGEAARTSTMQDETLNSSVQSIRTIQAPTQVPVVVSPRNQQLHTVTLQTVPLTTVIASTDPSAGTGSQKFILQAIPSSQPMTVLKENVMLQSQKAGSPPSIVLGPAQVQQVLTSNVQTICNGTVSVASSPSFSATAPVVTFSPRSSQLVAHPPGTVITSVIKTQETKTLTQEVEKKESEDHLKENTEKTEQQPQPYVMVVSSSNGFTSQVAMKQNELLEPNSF

As to CGCTCA, the binding signal in [1] was 1.13 fold enrichment (6-mer frequency, TF over GST control); in assay [2] it was 1.21 fold enrichment (6-mer frequency, TF over GST control); in assay [3], 1.16 fold enrichment (6-mer frequency, TF over GST control); in assay [4] it was 1.25 fold enrichment (6-mer frequency, TF over GST control); in assay [5] it was 1.13 fold enrichment (6-mer frequency, TF over GST control); in assay [6] it was 1.18 fold enrichment (6-mer frequency, TF over GST control). Besides, the binding signal in assay [7] was 1.16 fold enrichment (6-mer frequency, TF over GST control); in [8] it was 1.16 fold enrichment (6-mer frequency, TF over GST control); in assay [9], 1.13 fold enrichment (6-mer frequency, TF over GST control); in [10], 1.13 fold enrichment (6-mer frequency, TF over GST control); in [11], 1.19 fold enrichment (6-mer frequency, TF over GST control); in [12], 1.06 fold enrichment (6-mer frequency, TF over GST control). For the same sequence, the binding signal was 1.24 fold enrichment (6-mer frequency, TF over GST control) in [13]; 1.32 fold enrichment (6-mer frequency, TF over GST control) in assay [14]; 1.26 fold enrichment (6-mer frequency, TF over GST control) in [15]; 1.16 fold enrichment (6-mer frequency, TF over GST control) in assay [16]; 1.2 fold enrichment (6-mer frequency, TF over GST control) in [17]; 1.13 fold enrichment (6-mer frequency, TF over GST control) in [18].
On to ATGCGG, for which the binding signal was 1.3 fold enrichment (6-mer frequency, TF over GST control) in assay [1]; 1.22 fold enrichment (6-mer frequency, TF over GST control) in [2]; 1.2 fold enrichment (6-mer frequency, TF over GST control) in assay [3]; 1.22 fold enrichment (6-mer frequency, TF over GST control) in assay [4]; 1.2 fold enrichment (6-mer frequency, TF over GST control) in assay [5]; 1.31 fold enrichment (6-mer frequency, TF over GST control) in assay [6]. In addition, the binding signal in assay [7] is 1.56 fold enrichment (6-mer frequency, TF over GST control); in assay [8], 1.32 fold enrichment (6-mer frequency, TF over GST control); in assay [9], 1.23 fold enrichment (6-mer frequency, TF over GST control); in assay [10], 1.13 fold enrichment (6-mer frequency, TF over GST control); in assay [11], 1.29 fold enrichment (6-mer frequency, TF over GST control); in assay [12] it was 1.49 fold enrichment (6-mer frequency, TF over GST control). Moreover, the binding signal in [13] is 1.23 fold enrichment (6-mer frequency, TF over GST control); in assay [14], 1.15 fold enrichment (6-mer frequency, TF over GST control); in [15], 1.27 fold enrichment (6-mer frequency, TF over GST control); in assay [16] it was 1.63 fold enrichment (6-mer frequency, TF over GST control); in assay [18], 1.24 fold enrichment (6-mer frequency, TF over GST control).

The values above are taken from PMC7862700, “An all-to-all approach to the identification of sequence-specific readers for epigenetic DNA modifications on cytosine”.
